Consider five compounds from PubChem BioAssay.

Test [1] is described as follows: compounds binding Alexa647 anti-His antibody – biochemical, small-molecule microarray, 635 nm fluorescence, artefact control for SMM control protein annotation, primary screen (AID 1128).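 Also: score merges feature fluorescence with signal-to-noise for each printed compound spot.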 The note with it: higher = more signal.
For test [2], the system named is Human papillomavirus type 1a E7 protein (residues 1-88). Briefly: HPV1a E7 small-molecule binders, primary screen, biochemical, small-molecule microarray, residues 1-88, 635 nm (AID 1129). The note with it: small-molecule microarray binding, fluorescence 635 nm; higher = more signal.
For test [3], the target named is Focal adhesion kinase 1 (Homo sapiens) (UniProt Q05397). Put plainly: PTK2 protein binding on printed compound slides – biochemical, small-molecule microarray, 635/667 nm fluorescence, BSA, DTT, primary screen (AID 1130).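 Also: composite of spot emission at 667 nm and signal to noise over triplicate slides.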 The note with it: 635 nm fluorescence, higher = more signal.
Test [4] deals with Fibrinogen (Alexa647-labelled). Put plainly: Alexa647-fibrinogen binding to printed small molecules – biochemical, small-molecule microarray, 635/667 nm fluorescence, artefact control for SMM control-protein annotation, profiling panel (AID 1131).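 Also: z-score merges 667 nm fluorescence with per-spot signal-to-noise over triplicate slides.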 The note with it: fibrinogen-A647 binding fluorescence, higher = more signal.
The target of test [5] is Follistatin (Homo sapiens) (UniProt P19883). Briefly: FST protein binding to printed compounds – biochemical, small-molecule microarray, 635/667 nm fluorescence, primary screen (AID 1132). The note with it: 635 nm fluorescence, higher = more signal.
In test [6] the target is Fibroblast growth factor 2 (Homo sapiens) (UniProt P09038). Briefly: basic fibroblast growth factor binding to printed compounds – biochemical, small-molecule microarray, 635/667 nm fluorescence, primary screen (AID 1133). The note with it: FGF2, fluorescence 635/667, higher = more signal.
Test [7] is described as follows: JC-1 mitochondrial potential readout, lung cancer cells – cell-based, A549, JC-1 fluorescence, basal, 24 h, 100 nL, profiling panel (AID 1138).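 Also: A549 lung adenocarcinoma cells under basal conditions with no added stimulus; test concentration not given here.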 The note with it: higher = more signal.
Another test relates to Lefty1. Briefly: Lefty1 protein binding to printed compounds – biochemical, small-molecule microarray, 635/667 nm fluorescence, primary screen (AID 1139). The note with it: fluorescence 635/667, higher = more signal.
Test [8] deals with wheat germ agglutinin (Triticum aestivum), Alexa647-labelled. Put plainly: Alexa647-WGA lectin binding to printed small molecules – biochemical, small-molecule microarray, 635/667 nm fluorescence, artefact control for SMM control-protein annotation, profiling panel (AID 1140).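 Also: score merges 667 nm feature emission with signal to noise over triplicate slides.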 The note with it: WGA-A647 binding, 635 nm fluorescence, higher = more signal.
Test [9] deals with Luciferin 4-monooxygenase (Photinus pyralis) (UniProt P08659). Put plainly: inhibition of purified Photinus pyralis luciferase – biochemical, luminescence, purified enzyme, 2006 set, primary screen (AID 1141).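 Also: cell-free assay with purified firefly luciferase at 100 ng per well in PBS; test concentration not given here.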 The note with it: purified firefly luciferase, SteadyGlo luminescence, 30 min; higher = more signal, called active from +8 up or from −8 down.
Test [10] concerns Wnt5a (protein binding on small-molecule microarray). Put plainly: small molecules binding Wnt5a protein – biophysical, small-molecule microarray, 635/667 nm fluorescence, primary screen (AID 1142).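 Also: fluorescence read at 667 nm with signal to noise per printed feature.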 The note with it: 635 nm fluorescence, higher = more signal.
A short description of test [11]: ATP-based viability of Huh7 replicon cells – cell-based, CellTiter-Glo luminescence, basal, 48 h, cytotoxicity control for HCV replication inhibitor project, primary screen (AID 1143).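 Also: Huh7 hepatoma cells carrying a hepatitis C replication reporter with no stimulus; test concentration not given here.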 The note with it: higher = more signal, called active from +8 up or from −8 down.
The nature of test [12]: Pseudomonas biofilm growth suppression – PAO1 strain, BacTiter-Glo luminescence, LB-PBS, primary screen (AID 1144). The note with it: P. aeruginosa PAO1 biofilm, 12 h, higher = more signal.
Test [13] in a line: basal CRE-LacZ reporter activity in PC12 – cell-based, unstimulated, primary screen (AID 1145). The note with it: no forskolin, luminescence, 4.5 h, higher = more signal, called active from +8 up or from −8 down.
A short description of test [14]: forskolin-driven CRE-LacZ activity in PC12 – cell-based, CRE-LacZ reporter, forskolin-stimulated, primary screen (AID 1146).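 Also: PC12 cells with 6xCRE LacZ reporter stimulated by forskolin 10 µM; beta-galactosidase reporter signal reflecting CREB driven transcription.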 The note with it: luminescence, 4.5 h, higher = more signal, called active from +8 up or from −8 down.
In test [15] the target is Streptavidin (Streptomyces avidinii) (UniProt P22629). Briefly: compounds binding control protein streptavidin – biophysical, small-molecule microarray, 635/667 nm fluorescence, artefact control for SMM compound annotation, primary screen (AID 1147).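 Also: signal reflects streptavidin binding to arrayed compounds as a control protein.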 The note with it: higher = more signal.
Test [16] can be described thus: probe aInhba binding on compound microarray – biochemical, small-molecule microarray, 635/667 nm fluorescence, primary screen (AID 1148).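 Also: score merges 667nm spot fluorescence with signal-to-noise for antibody binding to printed compounds.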 The note with it: higher = more signal.
Test [17] concerns the target Torsin-1A (Homo sapiens) (UniProt O14656). Put plainly: TOR1A wild-type binding on microarray – cell lysate, small-molecule microarray, lysate, 635/667 nm, primary screen (AID 1149). The note with it: COS7 hTOR1A-WT lysate, 635 nm fluorescence, higher = more signal.
Test [18] has the same target. Put plainly: torsin A mutant lysate binding on microarrays – cell lysate, small-molecule microarray, COS7 lysate, 635/667 nm fluorescence, primary screen (AID 1150).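 Also: score pools 667 nm emission and signal to noise measuring lysate protein binding.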 The note with it: COS7 hTOR1A mutant lysate, 635 nm fluorescence, higher = more signal.
Test [19] deals with Sonic hedgehog protein (Shh). Put plainly: Sonic hedgehog microarray binding compounds – biochemical, small-molecule microarray, 635/667 nm fluorescence, primary screen (AID 1151).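 Also: Shh protein binding to compounds spotted on small-molecule microarray slides; score combines spot fluorescence intensity with signal-to-noise across triplicate slides.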 The note with it: 635 nm fluorescence, higher = more signal.

Structures are written as SMILES. The source made the active and inactive calls. Unless noted, no rule for the calls is given here.

Chain of Luciferin 4-monooxygenase (Photinus pyralis) (P08659 whole entry, looked up): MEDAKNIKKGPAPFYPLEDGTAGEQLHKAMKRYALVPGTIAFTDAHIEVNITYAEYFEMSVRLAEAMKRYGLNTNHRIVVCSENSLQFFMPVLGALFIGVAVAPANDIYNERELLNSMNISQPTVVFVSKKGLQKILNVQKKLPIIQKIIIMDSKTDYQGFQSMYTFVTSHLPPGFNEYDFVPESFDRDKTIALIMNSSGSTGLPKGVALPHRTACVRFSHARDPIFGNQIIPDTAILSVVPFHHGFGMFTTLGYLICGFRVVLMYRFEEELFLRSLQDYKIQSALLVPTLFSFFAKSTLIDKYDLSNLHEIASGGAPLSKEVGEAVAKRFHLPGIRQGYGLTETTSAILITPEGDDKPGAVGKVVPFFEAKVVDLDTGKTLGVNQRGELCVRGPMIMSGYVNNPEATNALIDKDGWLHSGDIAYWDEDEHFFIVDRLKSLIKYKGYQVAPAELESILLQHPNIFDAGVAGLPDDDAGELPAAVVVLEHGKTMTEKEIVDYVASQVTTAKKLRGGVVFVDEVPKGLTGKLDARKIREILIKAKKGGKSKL
Chain of Focal adhesion kinase 1 (Homo sapiens) (Q05397 whole entry, looked up): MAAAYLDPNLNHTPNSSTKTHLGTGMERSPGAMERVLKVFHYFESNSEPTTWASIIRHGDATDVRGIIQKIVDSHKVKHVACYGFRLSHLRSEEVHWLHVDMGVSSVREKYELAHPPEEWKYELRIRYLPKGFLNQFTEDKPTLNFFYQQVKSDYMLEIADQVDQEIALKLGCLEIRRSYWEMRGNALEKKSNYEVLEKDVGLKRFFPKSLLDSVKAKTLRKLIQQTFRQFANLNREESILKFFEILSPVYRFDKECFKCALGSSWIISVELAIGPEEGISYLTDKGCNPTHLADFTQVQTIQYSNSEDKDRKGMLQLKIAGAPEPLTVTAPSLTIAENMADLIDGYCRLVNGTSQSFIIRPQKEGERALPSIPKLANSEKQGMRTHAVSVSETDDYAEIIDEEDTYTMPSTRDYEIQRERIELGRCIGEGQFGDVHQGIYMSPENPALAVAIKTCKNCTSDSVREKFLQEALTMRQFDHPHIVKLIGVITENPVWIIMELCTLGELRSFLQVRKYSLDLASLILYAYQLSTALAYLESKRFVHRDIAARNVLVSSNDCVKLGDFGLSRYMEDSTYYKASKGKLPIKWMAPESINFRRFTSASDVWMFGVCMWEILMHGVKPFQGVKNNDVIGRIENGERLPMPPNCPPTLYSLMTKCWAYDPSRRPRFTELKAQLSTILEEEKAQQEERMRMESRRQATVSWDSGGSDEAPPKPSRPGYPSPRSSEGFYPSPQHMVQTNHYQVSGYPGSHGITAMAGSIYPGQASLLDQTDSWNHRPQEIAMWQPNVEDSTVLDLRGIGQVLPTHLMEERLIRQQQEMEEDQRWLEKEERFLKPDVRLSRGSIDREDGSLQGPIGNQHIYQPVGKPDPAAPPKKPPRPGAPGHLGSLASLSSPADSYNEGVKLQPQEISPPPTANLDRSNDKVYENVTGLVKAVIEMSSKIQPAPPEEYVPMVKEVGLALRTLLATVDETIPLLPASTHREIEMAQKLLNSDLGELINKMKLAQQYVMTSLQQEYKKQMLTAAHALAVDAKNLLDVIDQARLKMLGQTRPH
Chain of Follistatin (Homo sapiens) (P19883 whole entry, looked up): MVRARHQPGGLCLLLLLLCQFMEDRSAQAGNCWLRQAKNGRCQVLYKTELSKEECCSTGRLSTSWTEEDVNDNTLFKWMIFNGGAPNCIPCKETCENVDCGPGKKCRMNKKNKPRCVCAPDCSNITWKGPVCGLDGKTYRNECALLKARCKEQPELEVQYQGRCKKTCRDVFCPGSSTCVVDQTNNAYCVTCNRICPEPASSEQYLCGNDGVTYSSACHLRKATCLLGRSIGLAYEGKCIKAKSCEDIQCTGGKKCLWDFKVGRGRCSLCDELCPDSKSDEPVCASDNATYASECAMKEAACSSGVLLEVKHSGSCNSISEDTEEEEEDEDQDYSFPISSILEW
Chain of Fibroblast growth factor 2 (Homo sapiens) (P09038 whole entry, looked up): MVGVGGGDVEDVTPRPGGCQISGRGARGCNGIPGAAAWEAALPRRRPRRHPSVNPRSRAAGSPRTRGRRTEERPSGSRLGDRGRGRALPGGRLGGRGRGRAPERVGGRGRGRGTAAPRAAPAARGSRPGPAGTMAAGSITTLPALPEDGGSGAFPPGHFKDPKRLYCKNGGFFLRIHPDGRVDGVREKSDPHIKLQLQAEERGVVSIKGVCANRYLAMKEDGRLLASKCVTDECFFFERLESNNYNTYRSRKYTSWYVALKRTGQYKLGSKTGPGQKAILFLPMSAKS
Chain of Streptavidin (Streptomyces avidinii) (P22629 whole entry, looked up): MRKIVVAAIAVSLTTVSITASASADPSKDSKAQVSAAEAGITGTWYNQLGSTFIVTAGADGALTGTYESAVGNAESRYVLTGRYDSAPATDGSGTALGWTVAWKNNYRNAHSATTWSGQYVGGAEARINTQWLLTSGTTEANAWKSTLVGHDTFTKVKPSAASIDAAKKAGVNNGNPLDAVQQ
Chain of Torsin-1A (Homo sapiens) (O14656 whole entry, looked up): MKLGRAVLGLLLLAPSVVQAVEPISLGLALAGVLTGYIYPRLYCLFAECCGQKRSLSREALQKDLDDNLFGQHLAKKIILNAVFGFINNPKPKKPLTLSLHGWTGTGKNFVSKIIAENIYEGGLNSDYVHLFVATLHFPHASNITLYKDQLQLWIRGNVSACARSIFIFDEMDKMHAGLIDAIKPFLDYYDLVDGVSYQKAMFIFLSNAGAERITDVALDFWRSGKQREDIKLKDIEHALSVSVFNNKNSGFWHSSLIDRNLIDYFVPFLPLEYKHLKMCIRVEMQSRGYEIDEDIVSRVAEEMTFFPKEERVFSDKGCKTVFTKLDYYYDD

Turning to `C=C(C(=O)CC[C@@H](OC(=O)c1ccccc1-c1ccccc1C(=O)O)c1cccc(OCCO)c1)C(C)C`, the composite z-score in test [1] was 0.256; in test [2], -0.481; in [3] it was -0.285; in test [4], -0.0661; in [5] it was 1.53; in test [6], 1.54. The composite z-score in the test on Lefty1 is 1.69; in [8] it was 0.58; in [10], 0.655; in test [15], -0.364; in test [16], 0.0391; with Torsin-1A (Homo sapiens) [17], 2.85. Further, the values for the composite z-score (with Torsin-1A (Homo sapiens) [18]; in test [19]) were 1.59 and 1.95, respectively. In addition, the z-score in [7] is 0.282; in test [9], -1.62 (inactive); in test [11] it was 0.954 (inactive); in [12], -0.417 (inactive); in test [13], 2.16 (inactive); in test [14], 2.88 (inactive).
In the case of `CCOC(=O)C[C@H]1[C@H](OC(=O)c2cc3ccccc3oc2=O)[C@@H](NC(=O)c2ccc(-c3ccccc3)cc2)c2cc(OCCCO)ccc2N1C(=O)Cc1ccc(OC)cc1`, the composite z-score amounted to 0.396 in [1]; 1.19 in test [2]; 0.414 in test [3]; 0.522 in [4]; 0.679 in test [5]; 1.41 in [6]. Moreover, the composite z-score with Lefty1 was 0.907; in [8], 0.266; in test [10], 0.391; in test [15] it was 0.385; in test [16] it was -0.0095; with Torsin-1A (Homo sapiens) [17], 0.195. For the same compound, the composite z-score with Torsin-1A (Homo sapiens) [18] came to 0.775; in test [19], 0.989. The z-score is -0.424 in test [7]; 0.853 (inactive) in test [9]; -0.346 (inactive) in test [11]; -0.301 (inactive) in [12]; 0.666 (inactive) in test [13]; 0.0179 (inactive) in [14].
For `CN(C)CCCCNC(=O)[C@H]1C[C@H]2C(=O)N[C@@H](CCCCN(C)C)C(=O)N2[C@H]1c1ccc(O)cc1`, the composite z-score in [1] is 1.01; in test [2], -0.102; in test [3] it was 0.129; in test [4] it was -0.803; in test [5] it was 1.19; in [6] it was 0.988. The composite z-score was 0.754 in the test with Lefty1; 0.0466 in test [8]; 0.215 in test [10]; 0.165 in test [15]; -0.206 in [16]; 0.464 with Torsin-1A (Homo sapiens) [17]. The composite z-score with Torsin-1A (Homo sapiens) [18] came to 0.282; in test [19] it was 1.29. The z-score in test [7] was -0.0458; in [9] it was 0.47 (inactive); in test [11] it was -1.14 (inactive); in test [12], -0.889 (inactive); in test [13], -1.61 (inactive); in test [14], -0.252 (inactive).
In the case of `CC(C)Cc1ccc(CN2CC[C@@H](NC(=O)c3ccccc3)C2)cc1`, the composite z-score in test [1] was 0.44; in test [2], -1.55; in test [3], -0.144; in test [4], 0.411; in test [5] it was -0.0213; in test [6] it was -0.382. The composite z-score is 0.247 with Lefty1; 0.0191 in test [8]; -0.36 in test [10]; -0.238 in [15]; -0.157 in test [16]; 0.205 in the test with Torsin-1A (Homo sapiens) [17]. Also, the figures for the composite z-score (in the test with Torsin-1A (Homo sapiens) [18]; in test [19]) were 0.134 and -0.0199, respectively. For the same compound, the z-score in test [7] was 1.81; in test [9], 0.525 (inactive); in [11], -2.65 (inactive); in test [12] it was 0.241 (inactive); in test [13], 3.31 (inactive); in test [14] it was 0.603 (inactive).
On to `C[N+](C)(C)CCCC[C@@H]1NC(=O)[C@H]2C[C@@H](C(=O)NCCCCCN)[C@@H](c3ccc(O)cc3)N2C1=O`, for which the composite z-score in [1] was determined as 3.32; in test [2] it was 1.21; in [3], 0.599; in test [4], 1.04; in test [5], 1.39; in test [6], 1.66. The composite z-score in the test on Lefty1 is 1.7; in test [8], 1.36; in test [10] it was 0.801; in test [15], 2.29; in [16], 0.228; with Torsin-1A (Homo sapiens) [17], 0.926. The results for the composite z-score (with Torsin-1A (Homo sapiens) [18]; in [19]) were 0.6 and 2.17, respectively. The z-score in [7] was 0.729; in test [9], -0.993 (inactive); in [11], -0.147 (inactive); in [12] it was 0.69 (inactive); in test [13], 1.11 (inactive); in test [14] it was 0.466 (inactive).
